In experiment [1] the test system is Plasmodium falciparum Sir2 (PF13_0152, Sir2A). As to the kind of experiment: pfSir2 binders on small-molecule microarrays, primary screen, biochemical, small-molecule microarray, 635 nm fluorescence (AID 1098).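 Note: score merges spot fluorescence intensity with its signal-to-noise ratio.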 Conditions: small-molecule microarray binding, fluorescence 635 nm; higher = more signal.
Experiment [2] can be described thus: small-molecule microarray binders of probe aDKK1, primary screen, biochemical, biotinylated probe, 635/667 nm fluorescence (AID 1099).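 Note: score merges 667nm spot fluorescence with signal to noise across triplicate slides.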 Conditions: higher = more signal.
Experiment [3] is described as follows: small-molecule microarray binders of probe aCHRDL2, primary screen, biochemical, biotinylated probe, 635/667 nm fluorescence (AID 1100). Conditions: higher = more signal.
The nature of experiment [4]: splicing luciferase reporter signal modulators, primary screen, spliceosome inhibition project, cell-based, HEK293, splice +/- reporter (AID 1101).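 Note: HEK293 cells carrying a splicing-competent luciferase reporter gene; test concentration not given here.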 Conditions: luminescence, 24 h, higher = more signal, called active from +8 up or from −8 down.
For experiment [5], the target named is Fibroblast growth factor 10 (Homo sapiens) (UniProt O15520). In words: FGF10 binders on small-molecule microarrays, primary screen, biochemical, small-molecule microarray, 635 nm fluorescence (AID 1102). Conditions: FGF10 binding, fluorescence 635 nm, higher = more signal.
Experiment [6] concerns glycogen synthase kinase-3 (GSK3A per assay name; protocol says GSK3B). In words: GSK3 binders on small-molecule microarrays, primary screen, biochemical, small-molecule microarray, 635 nm fluorescence, GSK3A (AID 1103). Note: the record names both GSK3A and GSK3B. Conditions: small-molecule microarray binding, fluorescence 635 nm; higher = more signal.
In experiment [7] the target is Epidermal growth factor receptor (Homo sapiens) (UniProt P00533). As to the kind of experiment: EGFR binders on small-molecule microarrays, primary screen, biochemical, small-molecule microarray, 635 nm fluorescence (AID 1104).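 Note: score merges 667 nm emission intensity with spot signal to noise over triplicate slides.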 Conditions: EGFR binding, higher = more signal.
The target of experiment [8] is Follistatin-related protein 3 (Homo sapiens) (UniProt O95633). As to the kind of experiment: FSTL3 binders on small-molecule microarrays, primary screen, biochemical, small-molecule microarray, 635 nm fluorescence (AID 1105).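 Note: score merges emission near 667 nm and signal to noise per printed spot across three slides.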 Conditions: FSTL3 binding, higher = more signal.
Experiment [9] has as its target Dickkopf-related protein 1 (Homo sapiens) (UniProt O94907). In words: DKK1 binders on small-molecule microarrays, primary screen, biochemical, small-molecule microarray, 635 nm fluorescence scan (AID 1106).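 Note: score merges emission near 667 nm with signal to noise over three replicate slides.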 Conditions: DKK1 binding, higher = more signal.
Experiment [10] has as its system Inhibin beta A chain (activin A). In words: INHBA (activin A) binders on microarrays, primary screen, biochemical, small-molecule microarray, 635 nm fluorescence scan (AID 1107).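 Note: mouse activin A protein probed at 4.33 µg/mL on printed slides; score merges bound-protein fluorescence near 667 nm with spot signal-to-noise.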 Conditions: small-molecule microarray binding, higher = more signal.
Experiment [11] relates to Human papillomavirus type 1a protein E7 (residues 44-93). In words: HPV1a E7 fragment binders on microarrays, primary screen, biochemical, small-molecule microarray, residues 44-93, 635 nm fluorescence (AID 1108).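 Note: E7 fragment applied at 1 µg/mL in TBST for 1 h at 4 C; score combines spot fluorescence with its signal to noise ratio.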 Conditions: small-molecule microarray binding, fluorescence 635 nm; higher = more signal.
A short description of experiment [12]: modulators of HCV replicon luciferase signal, primary screen, HCV replication inhibitor project, Huh7 cells, luciferase reporter (AID 1109).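 Note: huh7 hepatoma cells harbouring a luciferase neomycin HCV replicon reporter; luciferase luminescence as measure of HCV replicon replication; test concentration not given here.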 Conditions: 48 h, higher = more signal. In general terms: In antiviral work, replicon cells carry a viral genome segment that copies itself.
The target in experiment [13] is Left-right determination factor 2 (Homo sapiens) (UniProt O00292). As to the kind of experiment: LEFTY2 binders on small-molecule microarrays, primary screen, biochemical, small-molecule microarray, 635 nm fluorescence scan (AID 1110). Conditions: LEFTY2 binding, higher = more signal.
Experiment [14] concerns the target Calmodulin-1 (Homo sapiens) (UniProt P0DP23). In words: CALM1 binders on microarrays, EGTA buffer, profiling panel, biochemical, small-molecule microarray, Cy5-labelled CALM1 (AID 1111).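 Note: labelled calmodulin applied in Tris saline Tween buffer holding calcium plus EGTA and DTT.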 Conditions: Cy5-CALM1 binding fluorescence, higher = more signal.
Experiment [15] has the same target. As to the kind of experiment: calcium-bound CALM1 binders on microarrays, profiling panel, artefact control for SMM control-protein annotation, biochemical, small-molecule microarray, Cy5-labelled CALM1, plus calcium (AID 1112).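 Note: score merges spot fluorescence with signal to noise from triplicate slides.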 Conditions: Cy5-CALM1 binding fluorescence, higher = more signal.
The nature of experiment [16]: small-molecule microarray binders of probe aWnt5a, primary screen, biochemical, biotinylated probe, 635/667 nm fluorescence (AID 1113).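 Note: score merges 667 nm fluorescence intensity with signal-to-noise per printed feature.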 Conditions: higher = more signal.
The nature of experiment [17]: small-molecule microarray binders of probe aShh, primary screen, biochemical, biotinylated probe, 635/667 nm fluorescence (AID 1114).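 Note: probe is biotin-labelled aShh protein from a stem cell growth factor screen; measures binding of labelled protein to compounds printed on the slide; score merges feature fluorescence at 667 nm with signal-to-noise.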 Conditions: higher = more signal.
A short description of experiment [18]: small-molecule microarray binders of probe aNog, primary screen, biochemical, biotinylated probe, 635/667 nm fluorescence (AID 1115).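 Note: probe is biotinylated aNog protein used at 0.15 µg/mL for 1 h at 4 C; z-score combines 667 nm fluorescence of each spot with its signal to noise.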 Conditions: higher = more signal.
The target in experiment [19] is Torsin-1A-interacting protein 1 (Homo sapiens) (UniProt Q5JTV8). As to the kind of experiment: LAP1 binders from COS7 cell lysate, primary screen, small-molecule microarray, 635/667 nm fluorescence (AID 1116). Conditions: COS7-hLAP1 lysate binding, 635 nm fluorescence, higher = more signal.
In experiment [20] the target is Alpha-bungarotoxin (Bungarus multicinctus) (UniProt P60615). As to the kind of experiment: alpha-bungarotoxin binders on microarray, profiling panel, artefact control for SMM control protein annotation, biochemical, small-molecule microarray, Alexa647 label, 635/667 nm fluorescence (AID 1117). Conditions: alpha-BTX-A647 binding fluorescence, higher = more signal.

The source made the active and inactive calls.

Chain of Follistatin-related protein 3 (Homo sapiens) (O95633 whole entry, looked up): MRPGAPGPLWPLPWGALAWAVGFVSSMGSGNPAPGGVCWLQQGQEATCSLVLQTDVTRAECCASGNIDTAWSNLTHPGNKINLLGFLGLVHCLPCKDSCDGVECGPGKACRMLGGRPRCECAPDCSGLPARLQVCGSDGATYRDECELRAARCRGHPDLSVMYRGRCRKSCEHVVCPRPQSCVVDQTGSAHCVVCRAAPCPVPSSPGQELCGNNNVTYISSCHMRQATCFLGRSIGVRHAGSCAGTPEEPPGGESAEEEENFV
Chain of Epidermal growth factor receptor (Homo sapiens) (P00533 whole entry, looked up): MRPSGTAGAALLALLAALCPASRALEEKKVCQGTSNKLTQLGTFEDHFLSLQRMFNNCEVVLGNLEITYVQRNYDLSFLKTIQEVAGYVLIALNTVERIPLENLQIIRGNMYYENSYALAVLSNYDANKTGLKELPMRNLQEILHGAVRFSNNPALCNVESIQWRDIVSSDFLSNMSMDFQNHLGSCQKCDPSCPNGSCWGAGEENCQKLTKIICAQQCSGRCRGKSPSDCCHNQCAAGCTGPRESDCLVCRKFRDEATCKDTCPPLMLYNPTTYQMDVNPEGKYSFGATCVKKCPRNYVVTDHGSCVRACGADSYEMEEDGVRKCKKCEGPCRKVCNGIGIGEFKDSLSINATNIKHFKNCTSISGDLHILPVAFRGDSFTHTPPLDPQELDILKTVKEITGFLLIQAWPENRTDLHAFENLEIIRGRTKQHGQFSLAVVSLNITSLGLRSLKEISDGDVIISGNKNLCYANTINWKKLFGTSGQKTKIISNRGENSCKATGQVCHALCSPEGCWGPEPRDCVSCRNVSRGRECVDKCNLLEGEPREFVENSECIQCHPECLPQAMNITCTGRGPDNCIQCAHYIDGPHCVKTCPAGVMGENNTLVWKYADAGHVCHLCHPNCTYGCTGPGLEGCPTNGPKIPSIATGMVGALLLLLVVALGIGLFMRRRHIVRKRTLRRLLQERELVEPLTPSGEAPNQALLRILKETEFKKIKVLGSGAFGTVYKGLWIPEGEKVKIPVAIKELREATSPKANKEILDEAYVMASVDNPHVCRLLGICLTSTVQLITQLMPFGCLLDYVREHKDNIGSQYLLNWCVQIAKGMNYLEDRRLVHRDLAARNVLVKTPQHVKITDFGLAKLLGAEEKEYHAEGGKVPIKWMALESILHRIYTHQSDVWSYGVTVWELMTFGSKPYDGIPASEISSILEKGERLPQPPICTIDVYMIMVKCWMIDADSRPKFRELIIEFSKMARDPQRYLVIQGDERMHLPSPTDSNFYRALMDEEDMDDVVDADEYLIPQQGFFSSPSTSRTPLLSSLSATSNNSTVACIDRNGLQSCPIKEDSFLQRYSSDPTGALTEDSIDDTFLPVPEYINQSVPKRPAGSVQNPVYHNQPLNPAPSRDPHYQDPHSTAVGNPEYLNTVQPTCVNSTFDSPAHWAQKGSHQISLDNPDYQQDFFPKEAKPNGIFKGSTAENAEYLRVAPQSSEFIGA
Chain of Alpha-bungarotoxin (Bungarus multicinctus) (P60615 whole entry, looked up): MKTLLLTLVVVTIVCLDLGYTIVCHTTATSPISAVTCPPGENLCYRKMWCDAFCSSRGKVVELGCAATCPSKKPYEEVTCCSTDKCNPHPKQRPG
Chain of Torsin-1A-interacting protein 1 (Homo sapiens) (Q5JTV8 whole entry, looked up): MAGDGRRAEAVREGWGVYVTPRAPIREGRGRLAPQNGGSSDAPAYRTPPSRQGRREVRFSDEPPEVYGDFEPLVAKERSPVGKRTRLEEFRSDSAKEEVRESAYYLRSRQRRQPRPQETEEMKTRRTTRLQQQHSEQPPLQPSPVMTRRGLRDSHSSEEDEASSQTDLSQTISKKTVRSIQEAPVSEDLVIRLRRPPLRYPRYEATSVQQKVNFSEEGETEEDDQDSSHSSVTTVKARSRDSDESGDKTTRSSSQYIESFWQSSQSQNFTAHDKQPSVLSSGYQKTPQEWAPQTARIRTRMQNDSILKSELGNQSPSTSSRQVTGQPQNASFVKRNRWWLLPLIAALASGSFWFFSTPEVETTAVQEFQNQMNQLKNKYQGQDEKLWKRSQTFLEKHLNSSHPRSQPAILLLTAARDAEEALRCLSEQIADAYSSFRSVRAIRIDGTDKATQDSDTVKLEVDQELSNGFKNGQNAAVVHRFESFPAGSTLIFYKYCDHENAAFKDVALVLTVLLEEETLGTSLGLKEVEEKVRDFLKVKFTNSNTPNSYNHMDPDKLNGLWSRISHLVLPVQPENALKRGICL
Chain of Dickkopf-related protein 1 (Homo sapiens) (O94907 whole entry, looked up): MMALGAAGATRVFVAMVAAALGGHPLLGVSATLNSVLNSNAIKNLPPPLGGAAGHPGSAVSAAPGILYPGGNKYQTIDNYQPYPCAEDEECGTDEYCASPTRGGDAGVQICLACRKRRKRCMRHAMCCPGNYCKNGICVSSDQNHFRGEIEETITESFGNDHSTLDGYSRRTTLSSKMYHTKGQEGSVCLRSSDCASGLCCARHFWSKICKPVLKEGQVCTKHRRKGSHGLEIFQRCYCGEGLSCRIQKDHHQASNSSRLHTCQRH
Chain of Left-right determination factor 2 (Homo sapiens) (O00292 whole entry, looked up): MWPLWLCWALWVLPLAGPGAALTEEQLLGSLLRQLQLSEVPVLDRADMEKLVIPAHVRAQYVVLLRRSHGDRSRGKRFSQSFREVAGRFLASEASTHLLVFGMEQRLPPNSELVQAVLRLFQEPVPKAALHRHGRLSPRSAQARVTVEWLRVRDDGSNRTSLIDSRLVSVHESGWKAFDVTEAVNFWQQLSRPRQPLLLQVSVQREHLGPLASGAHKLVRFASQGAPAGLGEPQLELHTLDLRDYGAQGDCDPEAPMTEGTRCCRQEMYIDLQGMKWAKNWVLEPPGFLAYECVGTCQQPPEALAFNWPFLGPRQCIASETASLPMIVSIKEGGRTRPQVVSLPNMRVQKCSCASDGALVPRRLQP
Chain of Fibroblast growth factor 10 (Homo sapiens) (O15520 whole entry, looked up): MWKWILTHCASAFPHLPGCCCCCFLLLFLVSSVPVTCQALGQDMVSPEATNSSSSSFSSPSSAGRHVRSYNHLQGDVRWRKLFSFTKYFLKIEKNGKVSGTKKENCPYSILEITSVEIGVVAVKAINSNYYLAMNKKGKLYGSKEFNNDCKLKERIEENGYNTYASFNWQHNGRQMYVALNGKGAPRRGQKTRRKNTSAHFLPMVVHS

Regarding `[N-]=[N+]=NCc1ccccc1[C@H]1OC(c2ccc(OCCCO)cc2)=N[C@@]1(CCS(=O)(=O)c1ccccc1)C(=O)NCCN1CCOCC1`, the composite z-score in experiment [1] was found to be 1.51; in [2], 0.667; in [3], 1.12; in experiment [5], 1.38; in experiment [6] it was 0.844; in experiment [7], 0.135. Also, the composite z-score is 0.698 in experiment [8]; 0.0689 in experiment [9]; 0.914 in experiment [10]; 1.49 in experiment [11]; 0.0744 in experiment [13]; 1.39 in [14]. Besides, the composite z-score in experiment [15] is 0.593; in experiment [16] it was 0.143; in experiment [17] it was -0.107; in experiment [18], -0.612; in experiment [19], 1.06; in experiment [20], 1.3. For the same molecule, the z-score in [4] was -0.757 (inactive); in experiment [12], -0.233.
On to `CC(C)(C)OC(=O)CC[C@@]1(C(=O)N2CCOCC2)N=C(c2ccc(OCCCO)cc2)O[C@@H]1c1ccccc1CN=[N+]=[N-]`, for which the composite z-score was 1.23 in experiment [1]; 0.956 in experiment [2]; 1.15 in experiment [3]; 1.28 in experiment [5]; 0.818 in experiment [6]; 0.234 in [7]. Moreover, the composite z-score in [8] is 0.488; in experiment [9], -0.0447; in experiment [10], 1.01; in experiment [11], 1.46; in experiment [13], 0.0254; in experiment [14], 2.04. The composite z-score in [15] came to 0.742; in experiment [16], 0.281; in [17], 0.0875; in [18], 2.13; in [19], 3.31; in experiment [20], 0.986. The z-score in experiment [4] was 0.178 (inactive); in experiment [12] it was 0.265.
Regarding `C=C(COC)/C(=C/C[C@@H](OC(C)=O)c1cccc(OCCO)c1)c1cnc2ccccc2c1`, the composite z-score is -0.219 in [1]; 0.15 in experiment [2]; 0.322 in experiment [3]; 1.56 in experiment [5]; 0.917 in experiment [6]; 1.26 in experiment [7]. The composite z-score was 1.55 in experiment [8]; 1.02 in [9]; 1.93 in experiment [10]; 0.848 in experiment [11]; 0.754 in experiment [13]; -0.534 in experiment [14]. In addition, the composite z-score in experiment [15] was -0.593; in experiment [16] it was 0.0391; in experiment [17], 0.199; in experiment [18] it was -0.0065; in [19] it was 0.302; in experiment [20] it was 1.87. Moreover, the z-score in experiment [4] is -0.302 (inactive); in experiment [12], -1.73.
As to `CN1C(=O)C2C(C1=O)C1C=C(CCCO)C2C(C2CC2)N1C` (stereo not given), the composite z-score in [1] was 0.264; in experiment [2], 0.0917; in experiment [3], 0.38; in experiment [5] it was -0.158; in [6], -0.83; in experiment [7], 0.0501. Moreover, the composite z-score in experiment [8] is -0.694; in experiment [9] it was -0.741; in experiment [10], 0.411; in experiment [11], -0.524; in [13], -0.151; in [14], 0.394. Besides, the composite z-score is 0.535 in experiment [15]; -0.328 in experiment [16]; 0.0062 in experiment [17]; -0.0477 in [18]; 2.83 in experiment [19]; -0.685 in [20]. Further, the z-score in [4] was -0.89 (inactive); in experiment [12], 0.669.
For the molecule `CCCCN1CC=CC23O[C@@H]4/C=C\CCC(C)OC(=O)C4[C@H]2C(=O)N(CCO)[C@@H]3C1=O` (stereo not given in full), the composite z-score is 1.38 in experiment [1]; -0.218 in experiment [2]; 0.64 in [3]; -1.17 in experiment [5]; -0.415 in experiment [6]; -0.652 in [7]. Also, the composite z-score in [8] was -0.0882; in experiment [9], -0.231; in experiment [10], 1.19; in experiment [11] it was -0.391; in [13], -0.99; in experiment [14], -0.896. In addition, the composite z-score in [15] is -0.272; in experiment [16], -0.171; in experiment [17], -0.2; in experiment [18], 0.171; in experiment [19] it was 3.55; in [20] it was -0.238. Moreover, the z-score is 0.267 (inactive) in experiment [4] and -0.58 in experiment [12].
In the case of `[N-]=[N+]=NCc1ccccc1[C@H]1OC(c2ccc(OCCCO)cc2)=N[C@@]1(Cc1ccccc1N=[N+]=[N-])C(=O)N1CCOCC1`, the composite z-score was 1.02 in experiment [1]; 0.596 in experiment [2]; 0.828 in experiment [3]; 0.458 in [5]; 1.1 in experiment [6]; -0.292 in experiment [7]. For the same molecule, the composite z-score is 0.29 in experiment [8]; -0.287 in experiment [9]; 0.594 in experiment [10]; 1.39 in experiment [11]; -0.267 in experiment [13]; 1.86 in experiment [14]. Moreover, the composite z-score in experiment [15] was found to be 0.642; in experiment [16], 0.0115; in experiment [17], 0.539; in experiment [18] it was 1.44; in experiment [19] it was 0.506; in [20], 1.4. Moreover, the z-score in experiment [4] is -0.1 (inactive); in [12], -2.2.

The record behind these values is PubChem BioAssay.
